ChEMBL document CHEMBL5606460, “ASAP - DENV-2 NS2B-NS3 protease fluorescence single point” (2024)
The whole screen tested about 2,000 compounds, of which about 110 (5.5%) showed an effect of 50% or more. The sample as a whole holds a higher share of strong results than the screen did.

Biological target: Genome polyprotein (dengue virus type 2) (UniProt P29990)
[1] = Thailand/16681/1984, Concentration 25.0 uM, Number of replicates 1.0

Q: Which inhibition (Thailand/16681/1984, Concentration 49.95 uM, Number of replicates 2.0, Standard deviation 0.5174294413229081 %) does the source give for `Cc1cc(CO)c2cccc(Cc3cccc(C(=O)NCC(N)=O)c3)c2n1` here?
A: 2.44%

Q: What about the inhibition (Thailand/16681/1984, Concentration 99.9 uM, Number of replicates 2.0, Standard deviation 1.3216010889796208 %) of the same molecule?
A: 17.6%

Q: Which results are given for `Cc1cc(CO)c2cccc(Cc3cccc(C(=O)NCC(=O)O)c3)c2n1`?
A: inhibition (Thailand/16681/1984, Concentration 49.95 uM, Number of replicates 2.0, Standard deviation 0.8336363408632846 %): 63.2%; inhibition (Thailand/16681/1984, Concentration 99.9 uM, Number of replicates 2.0, Standard deviation 0.025873444538655716 %): 79.2%

Q: For `O=Cc1ccc(N2CCC(C(=O)N3CCc4ccc([N+](=O)[O-])cc4C3)CC2)cc1`, which inhibition [1] is on record?
A: 16.6%

Q: Which inhibition [1] does the source give for `O=Cc1ccc(N2CCC(C(=O)NCC3CCC(C(F)(F)F)CC3)CC2)cc1` (stereo unspecified) here?
A: 12.8%

Q: `Cc1cc(C)nc(CCNC(=O)C2CCN(c3ccc(C=O)cc3)CC2)n1` was tested. Which inhibition [1] did it give?
A: 10.6%

Q: With `C[C@@H](CNc1cc(Cl)cc(C(=O)NC(C)(C)CO)c1)c1ccc(F)cc1` as the molecule, how does the inhibition (Thailand/16681/1984, Concentration 49.5 uM, Number of replicates 2.0, Standard deviation 1.7964155145983758 %) read?
A: -4.87%

Q: And the inhibition (Thailand/16681/1984, Concentration 99.01 uM, Number of replicates 2.0, Standard deviation 2.367041527999976 %)?
A: -8.66%

Q: For `O=Cc1ccc(N2CCC(C(=O)NCc3ccc(Br)cn3)CC2)cc1`, which inhibition [1] is on record?
A: 13.7%

Q: For `Cc1cc(CO)c2cccc(NC(=O)C3CCC(N)CC3)c2n1` (stereo unspecified), which inhibition (Thailand/16681/1984, Concentration 49.95 uM, Number of replicates 2.0, Standard deviation 0.3430335372049546 %) is on record?
A: 80.8%

Q: And the inhibition (Thailand/16681/1984, Concentration 99.9 uM, Number of replicates 2.0, Standard deviation 0.009052468710563864 %)?
A: 98.8%

Q: For `Cc1cc(CO)c2cccc(NC(=O)[C@@H]3CCCC[C@H]3C(=O)O)c2n1`, which inhibition (Thailand/16681/1984, Concentration 49.95 uM, Number of replicates 2.0, Standard deviation 1.6403651221128503 %) is on record?
A: 4.53%

Q: And the inhibition (Thailand/16681/1984, Concentration 99.9 uM, Number of replicates 2.0, Standard deviation 0.7343808497949172 %)?
A: 11.1%

Q: Which inhibition (Thailand/16681/1984, Concentration 99.9 uM, Number of replicates 2.0, Standard deviation 2.5723142976307076 %) does the source give for `Cc1cc(CO)c2cccc(NC(=O)C3CCN(C)CC3)c2n1` here?
A: 0.725%

Q: With `Cc1cc(CO)c2cccc(NC(=O)[C@@H]3CCCC[C@H]3N)c2n1` as the molecule, how does the inhibition (Thailand/16681/1984, Concentration 49.95 uM, Number of replicates 2.0, Standard deviation 4.042326157041073 %) read?
A: -9.54%

Q: Which inhibition (Thailand/16681/1984, Concentration 49.95 uM, Number of replicates 2.0, Standard deviation 1.6119901778213759 %) does the source give for `Cc1cc(CO)c2cccc(NC(=O)CNC3CC3)c2n1` here?
A: 15.9%

Q: And the inhibition (Thailand/16681/1984, Concentration 99.9 uM, Number of replicates 2.0, Standard deviation 1.4451149573517064 %)?
A: 30.7%

Q: With `Cc1cc(CO)c2cccc(NC(=O)C3CC(N)C3)c2n1` (stereo unspecified) as the molecule, how does the inhibition (Thailand/16681/1984, Concentration 49.95 uM, Number of replicates 2.0, Standard deviation 0.3514210972334106 %) read?
A: 31.4%

Q: What about the inhibition (Thailand/16681/1984, Concentration 99.9 uM, Number of replicates 2.0, Standard deviation 0.19619256829384746 %) of the same molecule?
A: 78.8%

Q: What does the source list for `Cc1cc(CO)c2cccc(NC(=O)C3CCC(CN)CC3)c2n1` (stereo unspecified)?
A: inhibition (Thailand/16681/1984, Concentration 49.95 uM, Number of replicates 2.0, Standard deviation 1.7984525560806044 %): 96%; inhibition (Thailand/16681/1984, Concentration 99.9 uM, Number of replicates 2.0, Standard deviation 0.012834221133749364 %): 98.2%

Q: `Cc1cc(CO)c2cccc(NC(=O)C3CNC3)c2n1` was tested. Which inhibition (Thailand/16681/1984, Concentration 99.9 uM, Number of replicates 2.0, Standard deviation 1.2849235527062883 %) did it give?
A: -8.19%

Q: Which inhibition (Thailand/16681/1984, Concentration 49.95 uM, Number of replicates 2.0, Standard deviation 1.8979597481282788 %) does the source give for `Cc1cc(CO)c2cccc(NC(=O)[C@H]3CCNC3)c2n1` here?
A: -0.539%

Q: What about the inhibition (Thailand/16681/1984, Concentration 99.9 uM, Number of replicates 2.0, Standard deviation 1.976292784952565 %) of the same molecule?
A: 2.99%

Q: Which inhibition (Thailand/16681/1984, Concentration 49.95 uM, Number of replicates 2.0, Standard deviation 1.684279261738791 %) does the source give for `Cc1cc(CO)c2cccc(NC(=O)[C@@H]3CC(=O)CCN3)c2n1` here?
A: 1.29%

Q: And the inhibition (Thailand/16681/1984, Concentration 99.9 uM, Number of replicates 2.0, Standard deviation 1.6842793565692 %)?
A: -1.57%

Q: Which inhibition [1] does the source give for `CN(CCc1ccccc1F)C(=O)C1CCN(c2ccc(C=O)cc2)CC1` here?
A: 13.4%

Q: For `O=Cc1ccc(N2CCC(C(=O)Nc3ccc([N+](=O)[O-])c4ccccc34)CC2)cc1`, which inhibition [1] is on record?
A: 13.5%

Q: With `CN(Cc1nc2ccsc2c(=O)[nH]1)C(=O)C1CCN(c2ccc(C=O)cc2)CC1` as the molecule, how does the inhibition [1] read?
A: 11.8%

Q: Which inhibition [1] does the source give for `O=Cc1ccc(N2CCC(C(=O)N[C@H](c3ccccc3)C(F)(F)F)CC2)cc1` here?
A: 13.1%

Q: Which results are given for `Cc1cc(CO)c2cccc(CC(=O)NCc3c(C)noc3C)c2n1`?
A: inhibition (Thailand/16681/1984, Concentration 49.95 uM, Number of replicates 2.0, Standard deviation 0.8979901952671747 %): -6.95%; inhibition (Thailand/16681/1984, Concentration 99.9 uM, Number of replicates 2.0, Standard deviation 0.7380557178102791 %): -7.49%

Q: With `Cc1cc(CO)c2cccc(Cc3ccccc3C(=O)Nc3cc(C)on3)c2n1` as the molecule, how does the inhibition (Thailand/16681/1984, Concentration 49.95 uM, Number of replicates 2.0, Standard deviation 1.5788782649320652 %) read?
A: 8.61%

Q: What about the inhibition (Thailand/16681/1984, Concentration 99.9 uM, Number of replicates 2.0, Standard deviation 0.4297535440018178 %) of the same molecule?
A: 25.7%

Q: With `Cc1cc(CO)c2cccc(CC(=O)Nc3cc(C)[nH]n3)c2n1` as the molecule, how does the inhibition (Thailand/16681/1984, Concentration 49.95 uM, Number of replicates 2.0, Standard deviation 0.6660500187655393 %) read?
A: 4.74%

Q: And the inhibition (Thailand/16681/1984, Concentration 99.9 uM, Number of replicates 2.0, Standard deviation 2.9944546877986085 %)?
A: 12.6%

Q: For `Cc1cc(CO)c2cccc(Cc3cccc(C(=O)Nc4cc(C)[nH]n4)c3)c2n1`, which inhibition (Thailand/16681/1984, Concentration 49.95 uM, Number of replicates 2.0, Standard deviation 1.9137700846759278 %) is on record?
A: 0.711%

Q: What about the inhibition (Thailand/16681/1984, Concentration 99.9 uM, Number of replicates 2.0, Standard deviation 1.69961162141419 %) of the same molecule?
A: 3.33%

Q: What does the source list for `Cc1cc(CO)c2cccc(CC(=O)Nc3cc(C)on3)c2n1`?
A: inhibition (Thailand/16681/1984, Concentration 49.95 uM, Number of replicates 2.0, Standard deviation 0.056769444720657654 %): 98.7%; inhibition (Thailand/16681/1984, Concentration 99.9 uM, Number of replicates 2.0, Standard deviation 0.01177144620169866 %): 99.4%
